Screening data as filed in PubChem.
The list is not random: actives were taken first. Their share in the collection is about 2.4%.
D2 PAM-1: potentiates the human D2 dopamine receptor allosterically | P14416 | DiscoveRx D2 beta-arrestin cells, luminescence, 90 min; 100% = 57 uM dopamine signal | potentiation, % (concentration not given with the values) | 360,000 tested, 0.23% active | AID 624464; in the data active = potentiation above about 50%
Target sequence (P14416 whole entry, looked up): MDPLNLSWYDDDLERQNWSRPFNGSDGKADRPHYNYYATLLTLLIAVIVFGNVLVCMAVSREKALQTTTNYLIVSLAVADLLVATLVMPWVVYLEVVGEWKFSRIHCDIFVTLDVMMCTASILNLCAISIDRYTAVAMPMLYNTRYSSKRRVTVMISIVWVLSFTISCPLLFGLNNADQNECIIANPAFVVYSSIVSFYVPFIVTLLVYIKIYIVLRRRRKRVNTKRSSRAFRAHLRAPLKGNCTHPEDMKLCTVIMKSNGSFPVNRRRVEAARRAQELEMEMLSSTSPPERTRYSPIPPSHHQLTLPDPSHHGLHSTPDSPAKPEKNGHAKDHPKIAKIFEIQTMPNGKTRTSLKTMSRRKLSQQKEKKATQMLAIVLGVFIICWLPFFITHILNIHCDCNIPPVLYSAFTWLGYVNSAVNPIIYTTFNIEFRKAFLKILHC
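D2 cells co-treated with compound plus 50 nM dopamine (EC20) for 90 min at 37 deg C to detect potentiation. Beta-arrestin recruitment was read as enzyme-fragment luminescence after 1 h at ambient temperature. Full response was set by 57 uM dopamine.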
D2 antag: antagonists of human D2 dopamine receptor | P14416 | HEK293 TREx D2 cells, calcium flux, dopamine EC80 | inhibition, % at 10 µM | 340,000 tested, 2% active; in the data active = inhibition above about 30%; inactive = below that, where a call was filed; also: 0% is about no effect
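Read-out: kinetic calcium fluorescence (1 cycle/s) in inducible HEK293 T-REx D2 cells after an EC80 dopamine addition that followed 180 s compound preincubation. Loss of the dopamine response indicates antagonism.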
D2 ag-1: human D2 receptor agonism in beta-arrestin assay. DiscoveRx PathHunter D2 beta-arrestin, luminescence, 90 min; 100% = 57 uM dopamine signal. 360,000 tested, 0.084% active. AID 624465. activation, % (no concentration beside the values); in the data active = activation above about 40%
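DiscoveRx PathHunter D2 beta-arrestin cells (2,100/well) attached overnight, then compound-stimulated 90 min at 37 C in HBSS/10 mM HEPES/0.1% Tween-20 buffer; beta-galactosidase complementation read by luminescence after 1 h at ambient temperature. Dopamine 57 uM final (EC100) as control.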
D2 PAM-2: positively modulates the human D2 dopamine receptor allosterically; P14416; HEK293 T-REx D2, calcium flux, EC20 dopamine potentiation; potentiation, % at 10 µM; 340,000 tested, 0.34% active;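 active = potentiation over 3 SD above the plate norm, cut at about 30% in these data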; also: 0% is about no effect
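Using a no-wash calcium dye in inducible, force-coupled HEK293 Trex cells expressing D2, we tracked fluorescence each second for 180 s after compound, then for 180 s after EC20 dopamine to detect augmented signalling.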
D2 ag-2: D2 dopamine receptor (human) agonism; P14416; HEK293 T-REx D2 cells, calcium flux agonist mode; activation, % at 2 µM; 340,000 tested, 0.53% active;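 active = activation over 3 SD above normal in the single-dose calcium agonist read, cut at about 30% in these data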; also: 0% is about no effect
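Tetracycline-induced HEK293 T-REx cells with force-coupled D2 receptor, plated overnight at 30 C, loaded with no-wash calcium dye. After a 10 s baseline, compound was pin-added and calcium flux read kinetically for 180 s; calcium rises flagged agonists.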
An asterisk follows results filed as active; ? = inconclusive; . = no result given.

SMILES	D2 PAM-1	D2 antag	D2 ag-1	D2 PAM-2	D2 ag-2
CCOC(=O)C(=CNc1cc(C)nn1-c1ccc(C)cc1)C(=O)OCC	65*	14	-1	8	-1
O=C(COc1ccccc1Cl)Nc1ccc(C(=O)O)cc1NC(=O)COc1ccccc1Cl	1	4	-7	7	0
Cc1cccc(OCc2nnc(SCC(=O)NCC3CCCO3)n2C)c1 (stereo not given)	-4	7	-1	37*	0
O=C(CN1CCN(CCC(=O)Nc2ccccc2F)CC1)Nc1ccc(Cl)cc1	2	129*	5	8	-1
COc1ccc(Cc2nnc(Nc3ccc(Cl)cc3)[nH]c2=O)cc1	0	-4	4	-1	-1
COC(=O)c1c(NC(=O)CN2C(=O)NC3(CCC(C)CC3)C2=O)sc2c1CCC2 (stereo not given)	-1	-13	2	-16	0
Cc1cccc(Cn2nnc3c2C(=O)c2ccccc2C3=O)c1	71*	-16	7	22	1
CC(=O)Nc1nonc1-c1nnc(SCc2ccccc2Cl)n1C	.	.	.	11	-2
Cc1ccn2cc(CNS(=O)(=O)c3ccc4ccccc4c3)nc2c1	-23	8	-5	-5	-1
Cc1nn(-c2ccccc2)c(N)c1C(O)(CSc1nccn1C)C(F)(F)F (stereo not given)	6	37*	0	0	0
COc1ccc(C(CNC(=O)c2oc3c(Cl)cccc3c2C)N2CCCC2)cc1 (stereo not given)	-45	39*	-4	-21	0
COc1ccccc1N1CCN(CCCCCCOc2ccc(F)cc2)CC1	-30	81*	-1	-48	6
O=C(CN1C(=O)COc2ccc(S(=O)(=O)N3CCCCCC3)cc21)Nc1cccc(Cl)c1	.	.	.	-2	.
CCOc1ccc(NC(=O)CSc2ncc(-c3ccc(F)cc3)n2Cc2ccco2)cc1	-10	12	-2	21	0
COc1cc(CN2CCC(Cc3ccccc3)CC2)c([N+](=O)[O-])cc1OC	-21	15	-4	-2	1
Cc1cccc(/C=N/NC(=O)Cn2nnnc2N)n1	-3	-8	-3	0	1
Cc1sc2nc3ccc(N4CCCCC4)nn3c(=O)c2c1C	-2	37*	-12	-9	1
CN(CCOc1ccccc1)CC(O)COc1ccccc1 (stereo not given)	-16	51*	-4	-29	2
COC(=O)c1ccccc1NS(=O)(=O)c1cc2c(cc1C)N(C)CCO2	.	.	.	-2	0
Oc1c(Cl)cc(Cl)c2c1NCCC2	17	39*	?	1	1
N/C(Cc1cccc2ccccc12)=N\OC(=O)c1ccccc1F	61*	17	?	-2	3
O=c1c2c3c(sc2nc2n1CCCCC2)CCCCC3	.	57*	.	8	0
O=C(Nc1cccc(S(=O)(=O)NC2=NCCCCC2)c1)c1cc(-c2ccncc2)nc2ccccc12	98*	-4	-3	6	2
CC1CCN(CCCCOc2ccccc2F)CC1	-23	82*	-3	-32	2
CCC1CN(C(=O)N2CCC(C(=O)NCCc3ccc(C)cc3)CC2)c2ccccc2O1 (stereo not given)	.	.	.	3	-1
SMILES	D2 PAM-1	D2 antag	D2 ag-1	D2 PAM-2	D2 ag-2
c1ccc2c(c1)nc1n2CC2CON(C3CCCCC3)C12 (stereo not given)	-13	37*	-2	-4	0
CC1CCC(NC(=O)CCNC(=O)c2ccc(Br)cc2)CC1 (stereo not given)	-22	2	3	-2	0
CC(Oc1ccc(Br)cc1)C(=O)Nc1ccc(S(=O)(=O)Nc2nccs2)cc1 (stereo not given)	-3	-3	-2	2	2
CCSc1nnc(NC(=O)c2csc3c2CCCC3)s1	-10	40*	-2	-5	0
Cc1ccn2c(NC3CCCC3)c(-c3ccncc3)nc2c1	9	-15	-2	30*	-1
Cc1ccc(/C=C/c2ccc(=O)n(Cc3ccc(Cl)cc3Cl)n2)cc1	-1	4	-2	36*	0
COC(=O)CS(=O)(=O)c1ccsc1C(=O)Nc1ccc(F)cc1	-8	38*	3	7	0
O=C(CN1C(=O)NC2(CCCCCC2)C1=O)Nc1ccccc1[N+](=O)[O-]	2	.	3	.	.
CC(C)OCCCN(Cc1ccco1)C(=O)c1cc2c(s1)-c1ccccc1OC2	.	.	.	1	0
CCOC(=O)C1CCN(Cc2cc(C(C)C)c(O)c(C(C)C)c2)CC1	-18	45*	-13	-21	22
COc1ccc(CC2(CO)CCN(Cc3cccc4nccnc34)CC2)cc1	-15	-4	-21	5	0
COc1ccc(OC)c(NC(=O)C2(C)CCN2Cc2ccsc2)c1 (stereo not given)	-7	.	-1	.	.
Cc1onc(-c2ccccc2Cl)c1C(=O)Nc1sc2c(c1C#N)CCC2	3	-11	0	10	0
O=c1[nH]c2cc3c(cc2cc1C(c1nnnn1C1CCCC1)N1CCCc2ccccc21)OCCO3 (stereo not given)	25	1	-2	43*	1
COC(=O)C(C)Sc1ccc2nnc(CCNS(=O)(=O)c3ccccc3)n2n1 (stereo not given)	-9	37*	6	7	-1
Cn1cc(S(=O)(=O)N2CCOCC2)cc1C(=O)Nc1ccc(Cl)c(C(F)(F)F)c1	.	.	.	6	1
O=C(CN1CCN(S(=O)(=O)c2cccc(Cl)c2)CC1)NCC1(N2CCOCC2)CCCCC1	-2	.	-3	.	.
Cc1cc(Cl)ccc1NC(=O)CN1CCN(C(=O)c2ccco2)CC1	4	4	2	4	1
Cc1ccc(CNC(=O)CN2C(=O)C3(SCC(=O)N3c3ccc(F)c(F)c3)c3ccccc32)cc1 (stereo not given)	.	.	.	5	0
CN(C)C(=O)c1ccc(NC(=O)CSc2nnc(-c3cccs3)n2N)cc1	-1	-5	6	1	0
COc1ccc(NC(=O)c2c(-c3ccccc3)c(-c3ccccc3)nn(C)c2=O)cc1OC	.	.	.	-2	0
Cc1cccc(C)c1Cn1c(C)c(C(=O)NCc2ccc([N+](=O)[O-])cc2)sc1=O	-2	.	1	.	.
COc1ccc([C@H]2C[C@@H](O)[C@H](n3cc(C4CC4)nn3)CN2C(=O)c2cccs2)cc1	3	.	-4	.	.
COc1cc2[nH]c(=O)n(CCCC(=O)N3CC=C(c4ccccc4)CC3)c(=O)c2cc1OC	-1	3	-3	4	1
Nc1cc(=O)[nH]c(SCC(=O)Nc2ccc(Cl)c(Cl)c2)n1	-9	-8	-1	-6	1
